Compound activity deposited in PubChem BioAssay by National Center for Advancing Translational Sciences (NCATS).
BRCA1 expr act = activators of BRCA1 expression; AID 624202; Potency, µM (top dose mostly 46.1 µM), inactives show at the top dose activation, most hits filed as activators; MCF7-BRCA1-FFLuc reporter, luminescence, 48 h; response scale: scaled: vehicle 0%, 10 µM genistein 100%; 380,000 tested, 1.1% active; note: potency is the fitted concentration of half-maximal effect; nearly all actives have a fitted effect of over 80% in size
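First, MCF7-BRCA1-FFLuc cells (2000/well) attach for 2 h; next, compounds are pin-added and incubated 48 h at 37 °C; finally, luciferase reagent is added and luminescence read after 15 min.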
Giardia killer = kills Giardia lamblia; AID 540267; 340,000 tested, 0.15% active; activity change, % at 7.66 µM, hits read low; Giardia lamblia trophozoite viability; in the data active = activity change below about -80%; inconclusive = between about -30% and that limit;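 note: parasites exposed to compound for two days anaerobically before the ATP read; % is set by controls: 0 for no effect and ±100 for the full control effect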
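Viability, read as ATP luminescence: trophozoites at 100 cells/well, compound added, 48 hrs anaerobic at 37 deg C, then 15-30 min room-temperature development before reading.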
ELG1 repair inh = inhibitors of ELG1-dependent DNA repair in HEK293T cells; HEK293T ELG1-luciferase reporter, luminescence, 16 h; DNA damage induced by 5-fluorouridine; Potency, µM (top dose mostly 46.1 µM), inactives show at the highest dose activity change, negative = inhibition, hits mostly inhibitors; 330,000 tested, 2.3% active; AID 504467; note: potency is the fitted concentration of half-maximal effect; % is set by controls: 0 for no effect and ±100 for the full control effect; nearly all actives have a fitted effect of over 55% in size
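HEK293T cells expressing luciferase-tagged ELG1 (2,000/well) received 5-Fluorouridine plus compound or DMSO for 16 hr at 37 °C. Luciferase was read by ONE-Glo luminescence after 30 min at room temperature.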
RORgamma inh = ROR gamma (mouse) transcription inhibition. P51450. AID 2551. 310,000 tested, 5.4% active. Drosophila S2 Gal4-RORgamma UAS-luciferase reporter, 20 h. Potency, µM (highest dose often 53.6 µM), for the others: top-dose activity change, negative = inhibition, usual class: inhibitors; note: potency is the fitted concentration of half-maximal effect; % is set by controls: 0 for no effect and ±100 for the full control effect; nearly all actives have a fitted effect of over 60% in size
Target sequence (P51450 whole entry, looked up, the tested form may be a part): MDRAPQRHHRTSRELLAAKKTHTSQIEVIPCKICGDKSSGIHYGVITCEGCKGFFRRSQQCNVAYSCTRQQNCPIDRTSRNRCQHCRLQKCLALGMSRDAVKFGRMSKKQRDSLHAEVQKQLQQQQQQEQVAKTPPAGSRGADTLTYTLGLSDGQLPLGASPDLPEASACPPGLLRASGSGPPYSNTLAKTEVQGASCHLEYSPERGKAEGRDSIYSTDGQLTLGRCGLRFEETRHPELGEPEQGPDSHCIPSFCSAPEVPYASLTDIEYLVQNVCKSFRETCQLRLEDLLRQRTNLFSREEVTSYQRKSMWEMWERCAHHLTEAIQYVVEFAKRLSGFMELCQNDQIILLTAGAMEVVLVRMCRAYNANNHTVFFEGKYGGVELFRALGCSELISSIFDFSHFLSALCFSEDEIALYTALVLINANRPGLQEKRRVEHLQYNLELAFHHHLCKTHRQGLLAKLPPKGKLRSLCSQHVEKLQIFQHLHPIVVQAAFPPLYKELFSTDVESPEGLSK
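Schneider cells (Drosophila), stable Gal4 DBD–ROR gamma + UAS-luc; 1 hr cmpd preincubation; Cu2+ induction 700 uM final; 20 hr ambient; luminescence.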
p53 reactivation = re-activators of mutant p53. H1299 p53-A138V BP100-luciferase reporter, luminescence, 24 h. Potency, µM (top dose mostly 92.2 µM), without a hit: at the highest dose activity change, positive = activation, hits mostly activators. 320,000 tested, 0.063% active. AID 504706; note: potency is the fitted concentration of half-maximal effect; % of control where 0% means no effect; nearly all actives have a fitted effect of over 45% in size
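H1299 (p53-null), stable ts p53-A138V + BP100-Luc; 1000 cells/well, Opti-MEM/10% FBS; cpd 4 pt, 1:5; 24 h, 37 deg C, 5% CO2; detection reagent 10 min RT; luminescence.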
VP16 counter = inhibits Gal4-VP16 luciferase reporter, ROR gamma counter-screen; Drosophila S2 Gal4-VP16 UAS-luciferase, luminescence, 20 h; Potency, µM (top dose mostly 53.6 µM), for inactives: top-dose activity, negative = inhibition, usual class: inhibitors; 310,000 tested, 3.5% active; AID 2546;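 note: Gal4-VP16 expression switched on by copper sulfate through the metallothionein promoter; potency is the fitted concentration of half-maximal effect; % is set by controls: 0 for no effect and ±100 for the full control effect; nearly all actives have a fitted effect of over 50% in size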
* hit, by the source's call; ? = inconclusive; . = no result shown; [ ] = dose if it differs, or a comment. This is a sample that favours compounds with a hit; in the whole collection about 7.6% have one here. Unless noted, calls come from the whole dose curve; as a rule, active = well fitted curve in the direction sought with a large enough effect; inconclusive = small, poorly fitted or top-dose-only effect, or another doubt; inactive = no such curve, though single readings can be large; an effect the other way counts as inactive or inconclusive.

SMILES | BRCA1 expr act | Giardia killer | ELG1 repair inh | RORgamma inh | p53 reactivation | VP16 counter
CC(C)c1ccc(N2C=Nc3ccc(C(C)C)cc3C2)cc1 | -1% | -9 | -9% | 7.9µM* | 5% | ?
O=C(/C=C/c1ccc([N+](=O)[O-])cc1)NCc1ccccn1 | -25% | -1 | -2% | 27% | 6% | -1%
CCCc1ccc(C(=O)/C=C/N(C)C)cc1 | 13µM* | 2 | ? | 10% | 9% | 2%
COc1ccc(/C=N/NC(=O)c2cccc(NC(C)=O)c2)c(OC)c1 | -12% | -23 | 4% | 20% | 0% | -8%
COc1cc2oc3ccc(C#Cc4ccc(N)cc4)cc3c(=O)c2cc1OC | 49% | 10 | . | . | . | .
CN(CC(=O)Nc1ccc(Cl)c(C(F)(F)F)c1)C(=O)c1cccnc1Sc1ccccc1 | -4% | 10 | -2% | ? | -14% | -11%
CCOC(=O)c1c(NC(=O)CSc2ncnc3ccccc23)sc(C(C)=O)c1C | -36% | -8 | 15µM* | -4% | 4% | -7%
Oc1ccc(-c2nc3ccccc3s2)cc1 | 66% | -13 | ? | ? | 8% | ?
S=c1nccc(-c2ccc3c(c2)CCO3)[nH]1 | -10% | 7 | ? | 3.2µM* | 2% | 6.3µM*
O=S(=O)(NC(=S)NC1CCCCC1)c1ccc(Br)cc1 | -20% | -18 | 11% | 4.5µM* | 0% | ?
C=CCn1c(-c2ccc(Cl)cc2)c[nH]c1=S | -9% | 8 | 20% | 2µM* | -2% | 2.8µM*
CN(C(=O)CSc1nc2ccccc2n1CCc1ccccc1)C1CCS(=O)(=O)C1 (stereo not drawn) | 20% | 1 | -9% | 16µM* | -2% | ?
Cc1nc2ccccc2c(=O)n1-c1ccc(NS(=O)(=O)c2ccccc2)cc1 | -26% | -3 | -6% | . | -6% | .
CC(C)NC(=O)COc1coc(CN2CCN(C(=O)c3ccco3)CC2)cc1=O | -1% | -10 | 14% | . | 9% | .
O=C(NCCCN1CCOCC1)c1cc2c([nH]c3ccccc32)c(-c2cccc(Br)c2)n1 | -47% | 25 | 1.6µM* | 0% | . | ?
COc1ccc(S(=O)(=O)N2CCOCC2)cc1NC(=O)CSc1nnc2c(n1)[nH]c1ccccc12 | -19% | 11 | 23µM* | ? | -4% | -7%
CC(C)C[C@H](N)c1nnc(S(=O)(=O)Cc2cccc(F)c2)o1 | -18% | -7 | 18% | 6.3µM* | -22% | ?
O=C(NC(=S)N1CCN(c2ccccc2)CC1)c1c(F)cccc1F | 21% | 7 | 5% | 0.71µM* | -26% | 1.4µM*
CC(C)COc1ccc(C(=O)NC(Cc2c[nH]c3ccccc23)C(=O)NN)cc1 (stereo not drawn) | -17% | 7 | 9% | 10% | ? | -7%
COc1ccccc1/C=N/NC(=O)C(C)Cn1cnc2ccccc21 (stereo not drawn) | -50% | 1 | ? | 11µM* | 0% | 6%
Cc1ccc(C)c(-c2nnc(NC(=O)Cc3ccc(F)cc3)o2)c1 | 18% | -15 | -4% | 0.63µM* | 10% | 0.56µM*
CCc1ccc(OCC2c3cc(OC)c(OC)cc3CCN2C(=O)Cc2ccc(OC)c(OC)c2)cc1 (stereo not drawn) | -51% | . | . | . | . | .
CN(C)CCCNC(=S)Nc1ccc(Br)cc1 | 22% | -13 | ? | 12% | 1% | 0%
O=C(CNS(=O)(=O)c1ccccc1F)Nc1ccc(N2CCOCC2)cc1 | 3% | 26 | 5% | 7% | -1% | 2%
Cc1ccc(C(=O)NC(C#N)=C(Cl)Cl)cc1 | -91% | -8 | ? | 8.9µM* | -12% | 10µM*
SMILES | BRCA1 expr act | Giardia killer | ELG1 repair inh | RORgamma inh | p53 reactivation | VP16 counter
CCOc1ccc(-c2cnc3n2CCC3)cc1 | 32% | 7 | 25% | 16µM* | -10% | -27%
Cc1cccc(C(=O)NC(=S)NNC(=O)c2cccs2)c1 | -43% | -14 | 21µM* | ? | ? | -18%
Cc1cc(NC(=S)Nc2cccc3ccccc23)n[nH]1 | 27% | -17 | 19% | 2.8µM* | 1% | 5µM*
COc1cc2nc(N3CCN(c4cc(C)ccc4C)CC3)nc(N)c2cc1OC | -101% | ? | ? | 16µM* | -11% | 16µM*
C[C@@H](NC(=O)c1nc[nH]c1C(=O)N[C@@H](Cc1ccccc1)C(=O)OCc1ccccc1)c1ccccc1 | -5% | 10 | -8% | 5.6µM* | -4% | 7.1µM*
CC(C)(C)c1ccc(C(=O)NC(=S)NNC(=O)c2cccs2)cc1 | -50% | -17 | ? | 4µM* | 20% | 7.1µM*
NC(=O)C(c1ccc(Cl)cc1)c1ccc(Sc2ccc(Cl)cc2)nn1 (stereo not drawn) | -37% | -7 | ? | ? | -4% | 14µM*
S=c1[nH]nc(-c2cc(-c3ccccn3)nc3ccccc23)o1 | -30% | 7 | -5% | 5µM* | -1% | 0%
O=C(NC(=S)Nc1cccnc1)c1cccs1 | 16% | 19 | ? | 10µM* | 3% | -7%
Cc1cccc(/N=C/c2c(C)[nH]n(-c3ccccc3)c2=O)n1 | -12% | -15 | -1% | 0% | 0% | 4%
O=C(Cc1csc(NC(=O)Nc2ccc(Cl)cc2)n1)NC1CCCC1 | -26% | -1 | 4% | . | 22% | .
COc1ccc(Cl)cc1S(=O)(=O)Nc1noc2ccccc12 | -2% | 17 | -3% | -26% | 8% | -1%
CCOc1ccc(CNCc2cccnc2)cc1 | -13% | 0 | 0% | -25% | 8% | -7%
COc1cc(Cl)c(C)cc1N1C(=O)CN(Cc2ccccc2)C1=S | -44% | 37 | -9% | 4% | -2% | 4%
Cc1cnc(C(=O)Oc2ccc(-c3ccccc3)cc2)cn1 | 26% | -9 | 22% | 20% | 8% | -11%
Cc1cc(C)c(NC(=S)NC(=O)c2ccc(-c3ccccc3)cc2)c(C)c1 | -18% | 21 | 12% | 4.5µM* | -7% | 5.6µM*
S=c1[nH]nc(-c2ccccc2Br)n1Cc1ccccc1 | -12% | -27 | -4% | 4.5µM* | 8% | 6.3µM*
CCOc1cc(NS(C)(=O)=O)c(OCC)cc1NC(=O)c1cccs1 | 2% | -2 | ? | 35% | -3% | 3%
O=C(CN(Cc1ccccc1Cl)C(=O)Cn1nnc(-c2cccs2)n1)NCC1CCCO1 (stereo not drawn) | 1% | -14 | -17% | 1%[10 µM] | -6% | -2%
COc1cccc(C(=O)NCCNC(=O)c2cnccn2)c1 | 1% | -3 | -3% | ? | 4% | -3%
Cc1ccc(CNc2nccn(-c3cc(C)cc(C)c3)c2=O)cc1 | -5% | . | . | . | . | .
